Results reported in PubChem BioAssay (NCATS).
Inconclusive results are not listed. Active and inactive are the calls of the source. Unless noted, the call rests on the fitted dose curve; in most records, active means well fitted curve in the direction sought with a large enough effect; inconclusive means small, poorly fitted or top-dose-only effect, or another doubt; inactive means no such curve, though single readings can be large; an effect the other way counts as inactive or inconclusive.

Key:
[1] = qHTS assay for small molecule agonists of the antioxidant response element (ARE) signaling pathway (AID 651741; active means well fitted activation curve with a large enough effect in the signal ratio; the % refers to the signal ratio; further: potency means the concentration at half of the fitted maximal effect)
Method in brief: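 Agonist activity is measured as ARE-driven beta-lactamase expression in a stable HepG2 reporter line, using 16 h compound treatment at 37 C and a FRET substrate fluorescence readout after 2 h.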

[2] = qHTS assay for environmental chemicals that activate the Aryl hydrocarbon Receptor (AhR) signaling pathway (AID 651777); settings: 1A2-DRE human hepatoma cells, luciferase, 24 h; hits give high values; further: % of control where 0% means no effect; nearly all actives have a fitted effect of over 15% in size
Method in brief: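 Luminescence read-out: One-Glo added for 30 min at RT after 24 hr compound treatment (37 C, 5% CO2) of human hepatoma cells expressing a DRE/CYP1A2 promoter–luciferase reporter; increased signal indicates AhR activation.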

[3] = molecular target: Arylsulfatase A (Homo sapiens) (UniProt P15289); assay: qHTS screen for enhancers of Arylsulfatase A (ASA1): LOPAC Validation Assay (AID 720538); further: potency means the concentration at half of the fitted maximal effect
Method in brief: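 Enhancer assay in patient-derived MLD fibroblasts carrying ASA-I179S: 48 h compound exposure at 37 C, then 14 h room-temperature pNCS turnover (0.5 mM final) in lysis buffer. Read by fluorescence at 525/598 nm after NaOH stop.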

[4] = qHTS for Activators of Parkin Expression: LOPAC Validation Assay (NLuc Reporter) (AID 720572; further: potency means the concentration at half of the fitted maximal effect)
Method in brief: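 Compound effects on Parkin promoter activity were measured as NanoLuc luminescence after 24 h at 37 C. The neuronal reporter line also carried FLuc, which was read first. LOPAC compounds were tested at 7 concentrations, with normalization to DMSO (0%) and positive control (100%).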

[5] = qHTS for Activators of Parkin Expression: LOPAC Validation Assay (FLuc Reporter) (AID 720573; further: potency means the concentration at half of the fitted maximal effect)
Method in brief: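 FLuc signal from Parkin-promoter coincidence reporter neuronal cells, normalized to DMSO and positive control (100%). Cells (1,500/well) pre-incubated 24 h, then exposed to LOPAC compounds in 7-point dose response for 24 h at 37 C, 5% CO2.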

[6] = qHTS assay for small molecule agonists of the antioxidant response element (ARE) signaling pathway measured by Nrf2-dependant transcriptional activity (AID 720636; active means well fitted curve in the direction sought with a large enough effect in the repeat runs; an effect the other way counts as inactive or inconclusive;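 further: HepG2 cells with an ARE-driven luciferase reporter; % of control where 0% means no effect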)
Method in brief: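 HepG2 ARE-luc reporter line, 1% dialyzed FBS; 6 hr attachment at 37 C, compound pinned in, 16 hr at 37 C/5% CO2; ONE-Glo, 30 min RT, luminescence read.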

[7] = qHTS assay for small molecule agonists of the antioxidant response element (ARE) signaling pathway measured by Nrf2-dependant transcriptional activity - cell viability counter screen (AID 720653; active means well fitted curve in the direction sought with a large enough effect in the repeat runs; an effect the other way counts as inactive or inconclusive; further: on the % scale 0 is the no-effect control and ±100 the full control effect); settings: ARE-bla HepG2 viability, CellTiter-Glo ATP luminescence, 16 h; hits give low values
Method in brief: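 Cytotoxicity counter screen: intracellular ATP quantified by CellTiter-Glo luminescence in the same ARE-bla HepG2 plates, after 16 h compound exposure and a 2 h beta-lactamase substrate step.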

[8] = qHTS for compounds that reverse cellular toxicity of Amyloid beta (A-beta) peptide in yeast: LOPAC Validation Assay (AID 720559);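 further: plate controls were DMSO for no effect and equimolar ferric chloride plus clioquinol rescue for full effect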
Method in brief: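 Rescue of A-beta toxicity was scored as yeast growth by 600 nm absorbance after 48 hr at 30 C with compound. Normalization used DMSO (negative) and equimolar ferric chloride plus clioquinol (positive).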

Chain of Arylsulfatase A (Homo sapiens) (P15289 whole entry, looked up): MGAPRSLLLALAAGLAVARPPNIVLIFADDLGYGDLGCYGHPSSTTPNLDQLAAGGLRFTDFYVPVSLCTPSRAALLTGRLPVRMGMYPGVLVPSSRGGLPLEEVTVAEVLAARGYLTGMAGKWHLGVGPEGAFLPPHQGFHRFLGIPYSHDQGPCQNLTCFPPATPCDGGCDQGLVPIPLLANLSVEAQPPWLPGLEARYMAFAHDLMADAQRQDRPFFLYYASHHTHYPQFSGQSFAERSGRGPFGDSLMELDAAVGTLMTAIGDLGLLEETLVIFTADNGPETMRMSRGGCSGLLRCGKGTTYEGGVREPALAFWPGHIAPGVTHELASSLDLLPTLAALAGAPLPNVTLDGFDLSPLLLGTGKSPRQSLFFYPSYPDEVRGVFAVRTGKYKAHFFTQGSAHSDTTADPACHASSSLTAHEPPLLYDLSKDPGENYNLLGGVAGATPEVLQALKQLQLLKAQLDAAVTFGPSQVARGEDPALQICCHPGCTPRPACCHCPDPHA

C/C(=C\c1ccc(C(=O)O)cc1)c1ccc2c(c1)C(C)(C)CCC2(C)C
inactive: activation [2] 0.324% | Potency [3] | Potency [4] | Potency [5] | outcome [6] | max response [7] -1.94%
active: Potency [1] 27.3 µM

COc1ccc2c(c1)CCC1C2CC[C@@]2(C)C1CC[C@@H]2NCCCCCCN1C(=O)C=CC1=O (some centres not stated)
inactive: Potency [3] | outcome [8]

N[C@@H](CCC(=O)N[C@H](CSN=O)C(=O)NCC(=O)O)C(=O)O
inactive: Potency [3] | outcome [8] | Potency [4] | Potency [5]

O=c1cc(-c2ccccc2F)[nH]c2cc3c(cc12)OCO3
inactive: Potency [3] | outcome [8] | Potency [4] | Potency [5]

Fc1ccc(CN(C2=NCCN2)c2c(Cl)cccc2Cl)cc1
inactive: Potency [3] | outcome [8] | Potency [4] | Potency [5]

O=C(O)C1=CCNCC1
inactive: Potency [3] | outcome [8] | Potency [4] | Potency [5]

Nc1ccc(-c2nc3ccc(-c4nc5ccc(N)cc5[nH]4)cc3[nH]2)cc1
active: Potency [3] 6.75 µM
inactive: outcome [8] | Potency [4] | Potency [5]

O=C(O)/C=C/c1ccc(O)c(O)c1
inactive: Potency [3] | outcome [8] | Potency [4] | Potency [5]

Cc1cccc(C2CN(C)CCc3c2cc(O)c(O)c3Cl)c1 (configuration not stated)
inactive: Potency [3] | outcome [8] | Potency [4] | Potency [5]

CC[n+]1c(/C=C/C=C2/N(C)c3ccccc3C2(C)C)sc2ccccc21
inactive: Potency [3] | outcome [8] | Potency [4] | Potency [5]

C=CCN1CCc2c(cc(O)c(O)c2Br)[C@@H](c2ccccc2)C1
inactive: Potency [3] | outcome [8] | Potency [4] | Potency [5]

O=C1Cc2c([nH]c3ccc(Br)cc23)-c2ccccc2N1
inactive: Potency [3] | outcome [8]
active: Potency [4] 5.8 µM | Potency [5] 2.59 µM

C=C1C(=O)O[C@@H]2[C@H]3O[C@]3(C)CCC=C(C)CC[C@@H]12
inactive: Potency [3] | outcome [8] | Potency [4] | Potency [5]

COc1cccc(OC)c1OCCNCC1CSc2ccccc2O1 (configuration not stated)
active: Potency [3] 1.07 µM
inactive: outcome [8] | Potency [4] | Potency [5]

CN1CCc2cc(Cl)c(O)cc2[C@@H](c2ccccc2)C1
inactive: Potency [3] | outcome [8] | Potency [4] | Potency [5]

CC1C(=O)N(C)C(=O)c2nc[nH]c21 (configuration not stated)
inactive: Potency [3] | outcome [8] | Potency [4] | Potency [5]

c1ccc(CN2CCC3(CCCc4ccccc43)CC2)cc1
inactive: Potency [3] | outcome [8] | Potency [4] | Potency [5]

NC1(C(=O)O)CCc2cc(C(=O)O)ccc21 (configuration not stated)
inactive: Potency [3] | outcome [8] | Potency [4] | Potency [5]

NCCCNCCCCNCCCN
inactive: Potency [3] | outcome [8] | Potency [4] | Potency [5]

OCC1NCC(O)C(O)C1O (configuration not stated)
inactive: Potency [3] | outcome [8] | Potency [4] | Potency [5]

O=C(O)/C=C/c1cnc[nH]1
inactive: Potency [3] | outcome [8] | Potency [4] | Potency [5]

COc1ccccc1N1CCN(CCN(C(=O)c2ccc(F)cc2)c2ccccn2)CC1
inactive: Potency [3] | outcome [8] | Potency [4] | Potency [5]

CCCCCCC/C=C\CCCCCCCCC(=O)O
inactive: Potency [3] | outcome [8] | Potency [4] | Potency [5]

CCCCCCN(CCCCCC)C(=O)Cc1c(-c2ccc(F)cc2)[nH]c2ccccc12
inactive: Potency [3] | outcome [8] | Potency [4] | Potency [5]

Cc1nc2n(c(=O)c1CCN1CCC(c3noc4cc(F)ccc34)CC1)CCCC2O (configuration not stated)
inactive: Potency [3] | outcome [8] | Potency [4] | Potency [5]

N=S(=O)(O)Cc1noc2ccccc12
inactive: Potency [3] | outcome [8] | Potency [4] | Potency [5]

N#C/C(=C\c1ccc(O)c(O)c1)C(=O)NCCCNC(=O)/C(C#N)=C/c1ccc(O)c(O)c1
inactive: Potency [3] | outcome [8] | Potency [4] | Potency [5]

CN(CC[C@@H](Oc1ccc(C(F)(F)F)cc1)c1ccccc1)CC(=O)O
inactive: Potency [3] | outcome [8] | Potency [4] | Potency [5]

Nc1ncnc2c1ncn2C1CCCO1 (configuration not stated)
active: Potency [3] 2.69 µM
inactive: outcome [8] | Potency [4] | Potency [5]

C=CCn1c(=O)c2c(nc(-c3ccc(S(=O)(=O)O)cc3)n2C)n(C)c1=O
inactive: Potency [3] | outcome [8] | Potency [4] | Potency [5]

O=C(c1ccc2c(c1)OCCO2)N1CCCCC1
inactive: Potency [3] | outcome [8] | Potency [4] | Potency [5]

Oc1cc2c(cc1O)C(c1ccccc1)CNCC2 (configuration not stated)
inactive: Potency [3] | outcome [8] | Potency [4] | Potency [5]

O=C(O)Cc1ccc(O)c(O)c1
inactive: Potency [3] | outcome [8] | Potency [4] | Potency [5]

NS(=O)(=O)c1cccc2c1c([N+](=O)[O-])cc1nc(O)c(O)nc12
inactive: outcome [8] | Potency [4] | Potency [5]
active: Potency [3] 10.7 µM

CN1CCC2(CCN3CCc4c(oc5ccccc45)C3C2)N(C)C1=O (configuration not stated)
inactive: Potency [3] | outcome [8] | Potency [4] | Potency [5]

O=C(N[C@@H](Cc1ccccc1)C(=O)CCl)OCc1ccccc1
inactive: Potency [3] | outcome [8] | Potency [4] | Potency [5]

CNc1ncnc2c1ncn2[C@H]1C[C@H](OP(=O)(O)O)[C@@H](COP(=O)(O)O)O1
inactive: Potency [3] | outcome [8] | Potency [4] | Potency [5]

N#Cc1cc2nc(O)c(O)nc2cc1[N+](=O)[O-]
inactive: Potency [3] | outcome [8] | Potency [4] | Potency [5]

COc1ccccc1N1CCN(CCCCNC(=O)c2ccc3ccccc3c2)CC1
inactive: Potency [3] | outcome [8] | Potency [4] | Potency [5]
